The results in this text go back to PubChem BioAssay (NCI).

Some test systems named below: NCI-H23 lung; NCI-H226 lung; NCI-H322M lung; HOP-62 NSCLC; NCI-H460 lung; HOP-92 NSCLC; NCI-H522 lung; A549/ATCC NSCLC; 786-0 renal; COLO 205 colon.
Assay in all cases: NCI-60 one-dose screen, 48 h (100 = growth as untreated, 0 = no growth, -100 = all killed)
What all share (details): 10 µM unless noted

Structures are written as SMILES. Values joined by “and” are separate entries in the source; they are usually repeats but may differ in a detail not shown here. Identical values can stand only once. About 83,000 compounds went through this panel and 20% of them were active in at least one assay; those are over-represented in the sample as a whole.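 The endpoint reported here, percent growth, reads 100 for growth as untreated, 0 for no net growth and -100 for all cells dead.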 Active and inactive are the calls of the source. Rule for the calls: active = growth percent below 10; inactive = the rest.

`CCN(CC)CCCC(C)N(Cc1ccccc1)CC(O)c1ccc(Cl)cc1` (stereo unspecified): the growth with NCI-H23 lung was 106% (inactive) and 101% (inactive); in the assay on NCI-H226 lung, 98.9% (inactive) and 110% (inactive); with NCI-H322M lung it was 114% (inactive) and 98% (inactive); in the assay with HOP-62 NSCLC it was 97.3% (inactive) and 92.8% (inactive); with NCI-H460 lung, 101% (inactive) and 116% (inactive); with HOP-92 NSCLC, 71.7% (inactive) and 95.2% (inactive). Also, the growth in the assay with NCI-H522 lung is 107% (inactive) and 89.8% (inactive); in the assay with A549/ATCC NSCLC, 103% (inactive) and 96.7% (inactive); in the assay on 786-0 renal it was 108% (inactive) and 96.8% (inactive); in the assay with COLO 205 colon, 103% (inactive) and 111% (inactive).
In the case of `COc1cc(/C=N/Nc2nc3c([nH]2)c(=O)n(C)c(=O)n3C)ccc1O`, the growth with NCI-H23 lung is 93.6% (inactive) and 111% (inactive); with NCI-H226 lung, 103% (inactive) and 113% (inactive); with NCI-H322M lung, 101% (inactive) and 105% (inactive); in the assay on HOP-62 NSCLC, 105% (inactive) and 102% (inactive); in the assay on NCI-H460 lung, 109% (inactive) and 111% (inactive); in the assay on HOP-92 NSCLC, 102% (inactive). For the same compound, the growth in the assay on A549/ATCC NSCLC is 105% (inactive) and 97.8% (inactive); with 786-0 renal, 95.7% (inactive) and 112% (inactive); in the assay on COLO 205 colon, 119% (inactive) and 126% (inactive).
In the case of `NCCSC(C[N+](=O)[O-])c1ccccc1Cl` (stereo unspecified), the growth was 95.6% (inactive) in the assay with NCI-H23 lung; 99.1% (inactive) in the assay with NCI-H226 lung; 91.7% (inactive) in the assay with NCI-H322M lung; 106% (inactive) in the assay with HOP-62 NSCLC; 98.2% (inactive) in the assay on NCI-H460 lung; 102% (inactive) in the assay on HOP-92 NSCLC. Also, the growth in the assay with NCI-H522 lung was 66.6% (inactive); in the assay on A549/ATCC NSCLC it was -26.9% (active); with 786-0 renal, 101% (inactive); with COLO 205 colon, 99.2% (inactive).
With `O=[N+]([O-])c1ccccc1/C=N\Nc1ccccc1`, the growth with NCI-H23 lung is 75.3% (inactive) and 88.1% (inactive); with NCI-H226 lung it was 89.4% (inactive) and 97.8% (inactive); in the assay with NCI-H322M lung it was 86.5% (inactive) and 78.3% (inactive); in the assay with HOP-62 NSCLC it was 90% (inactive) and 90.6% (inactive); in the assay on NCI-H460 lung it was 91.2% (inactive) and 97.4% (inactive); with HOP-92 NSCLC, 72.2% (inactive). For the same compound, the growth in the assay with NCI-H522 lung is 68.2% (inactive) and 62.3% (inactive); with A549/ATCC NSCLC, 81.4% (inactive) and 81.6% (inactive); in the assay with 786-0 renal, 86.6% (inactive) and 101% (inactive); with COLO 205 colon it was 94.4% (inactive) and 105% (inactive).
As for `Nc1nc2ncc(CNc3ccc(C(=O)N[C@@H](CCc4nn[nH]n4)C(=O)O)cc3)nc2c(=O)[nH]1`, the growth is 95.7% (inactive) and 95.5% (inactive) in the assay with NCI-H23 lung; 98.7% (inactive) and 93.8% (inactive) with NCI-H226 lung; 103% (inactive) and 102% (inactive) in the assay with NCI-H322M lung; 103% (inactive) and 92.1% (inactive) in the assay on HOP-62 NSCLC; 100% (inactive) and 101% (inactive) in the assay on NCI-H460 lung; 93.4% (inactive) and 78.5% (inactive) in the assay on HOP-92 NSCLC. For the same compound, the growth is 101% (inactive) and 84.6% (inactive) in the assay on NCI-H522 lung; 106% (inactive) and 95.3% (inactive) in the assay with A549/ATCC NSCLC; 106% (inactive) and 109% (inactive) in the assay on 786-0 renal; 107% (inactive) and 110% (inactive) with COLO 205 colon.
With `NC(=O)c1ccccc1OCC(O)CO` (stereo unspecified), the growth with NCI-H23 lung was 110% (inactive); in the assay on NCI-H226 lung, 95.8% (inactive); in the assay with NCI-H322M lung, 110% (inactive); with HOP-62 NSCLC, 101% (inactive); with NCI-H460 lung, 103% (inactive); in the assay with HOP-92 NSCLC it was 117% (inactive). Further, the growth was 98.4% (inactive) with NCI-H522 lung, 98.1% (inactive) in the assay on A549/ATCC NSCLC, 103% (inactive) with 786-0 renal and 114% (inactive) in the assay on COLO 205 colon.
For the compound `O=C(CN1CCOCC1)N1CCOCC1`, the growth with NCI-H23 lung was 110% (inactive) and 104% (inactive); with NCI-H226 lung it was 105% (inactive) and 113% (inactive); in the assay with NCI-H322M lung it was 92% (inactive) and 110% (inactive); with HOP-62 NSCLC, 106% (inactive) and 112% (inactive); in the assay on NCI-H460 lung, 111% (inactive) and 114% (inactive); in the assay with HOP-92 NSCLC, 75.3% (inactive). Besides, the growth in the assay with NCI-H522 lung is 75.3% (inactive) and 101% (inactive); in the assay on A549/ATCC NSCLC it was 103% (inactive); with 786-0 renal, 102% (inactive) and 108% (inactive); in the assay with COLO 205 colon it was 115% (inactive) and 105% (inactive).
Take `O=Nc1ccc(O)cc1`: the growth in the assay with NCI-H23 lung is 78.9% (inactive) and 94.9% (inactive); in the assay on NCI-H226 lung, 95.5% (inactive) and 109% (inactive); with NCI-H322M lung it was 104% (inactive) and 97.4% (inactive); with HOP-62 NSCLC it was 101% (inactive) and 97.3% (inactive); with NCI-H460 lung, 109% (inactive) and 96.9% (inactive); in the assay on HOP-92 NSCLC, 90.4% (inactive) and 101% (inactive). The growth was 87.8% (inactive) and 78.5% (inactive) with NCI-H522 lung; 99% (inactive) and 93.9% (inactive) in the assay with A549/ATCC NSCLC; 98.2% (inactive) and 110% (inactive) in the assay on 786-0 renal; 104% (inactive) and 111% (inactive) in the assay with COLO 205 colon.
On to `CCCCOc1cc(C(=O)NCCN(CC)CC)c2ccccc2n1`, for which the growth was 88.7% (inactive) and 106% (inactive) in the assay with NCI-H23 lung; 94.5% (inactive) and 105% (inactive) with NCI-H226 lung; 100% (inactive) and 94.7% (inactive) in the assay with NCI-H322M lung; 99.4% (inactive) and 102% (inactive) with HOP-62 NSCLC; 110% (inactive) and 103% (inactive) with NCI-H460 lung; 45.8% (inactive) and 51.7% (inactive) in the assay on HOP-92 NSCLC. In addition, the growth was 103% (inactive) in the assay on NCI-H522 lung; 90.6% (inactive) and 99.9% (inactive) with 786-0 renal; 89.6% (inactive) and 93.1% (inactive) in the assay with COLO 205 colon.
With `CN(C)c1ccc(C(=C2C=CC(=[N+](C)C)C=C2)c2ccccc2Cl)cc1`, the growth was -52.2% (active) and -82.2% (active) with NCI-H23 lung; -41.3% (active) and -56.5% (active) with NCI-H226 lung; -7.26% (active) and 10.3% (inactive) in the assay on NCI-H322M lung; -43.7% (active) and -94.3% (active) in the assay on HOP-62 NSCLC; -60.8% (active) and -49.7% (active) in the assay on NCI-H460 lung; -78.2% (active) and -72% (active) in the assay on HOP-92 NSCLC. Further, the growth in the assay with NCI-H522 lung is -57.4% (active) and -56.5% (active); in the assay with A549/ATCC NSCLC, -55.9% (active) and -34.5% (active); in the assay on 786-0 renal, -88.2% (active) and -100% (active); with COLO 205 colon, -89.1% (active) and -90% (active).
As to `COc1cc2c(c(OC)c1OC)-c1ccc(OC)c(=O)cc1[C@@H](NC(C)=O)CC2`, the growth with NCI-H23 lung is 24.4% (inactive) and 29.4% (inactive) and 12.6% (inactive); with NCI-H226 lung, 33.9% (inactive) and 13.1% (inactive) and 31% (inactive); in the assay with NCI-H322M lung it was 47.7% (inactive) and 32.9% (inactive) and 36.1% (inactive); in the assay on HOP-62 NSCLC it was 31.2% (inactive) and 24.6% (inactive) and 20% (inactive); in the assay with NCI-H460 lung it was 4.46% (active) and 1.09% (active) and 2.92% (active); in the assay with HOP-92 NSCLC, 57.9% (inactive) and 14% (inactive) and 2.37% (active). The growth is 12.3% (inactive) and 44.9% (inactive) in the assay with A549/ATCC NSCLC; 17.5% (inactive) and 9.25% (active) and 15.4% (inactive) in the assay on 786-0 renal; -36.4% (active) and 3.13% (active) and -47.6% (active) in the assay on COLO 205 colon.
As to `CC(=O)NC(Cc1ccccc1)C(=O)Oc1ccc2ccccc2c1` (stereo unspecified), the growth in the assay on NCI-H23 lung is 95.9% (inactive) and 86.5% (inactive); in the assay on NCI-H226 lung, 101% (inactive) and 106% (inactive); with NCI-H322M lung, 124% (inactive) and 108% (inactive); with HOP-62 NSCLC, 96.9% (inactive) and 94.7% (inactive); with NCI-H460 lung, 106% (inactive) and 107% (inactive); with HOP-92 NSCLC, 78% (inactive) and 84.9% (inactive). Further, the growth in the assay on A549/ATCC NSCLC was 94.7% (inactive) and 102% (inactive); in the assay with 786-0 renal, 110% (inactive); in the assay on COLO 205 colon, 93.3% (inactive) and 105% (inactive).
Take `CCN1CCN(CCNc2nccc(-c3c(-c4cccc(O)c4)nc4sccn34)n2)S1(=O)=O`: the growth with NCI-H23 lung was 87.1% (inactive) and 88.3% (inactive); with NCI-H226 lung, 98.9% (inactive) and 99.1% (inactive); in the assay with NCI-H322M lung, 66% (inactive) and 68.3% (inactive); in the assay with HOP-62 NSCLC it was 120% (inactive) and 92.2% (inactive); with NCI-H460 lung, 52.7% (inactive) and 47.9% (inactive); in the assay on HOP-92 NSCLC, 32.2% (inactive). For the same compound, the growth was 67% (inactive) and 63.1% (inactive) with NCI-H522 lung; 86% (inactive) and 70.1% (inactive) with A549/ATCC NSCLC; 94.2% (inactive) and 64.3% (inactive) in the assay on 786-0 renal; 24.5% (inactive) and 28.1% (inactive) in the assay with COLO 205 colon.
In the case of `COC(=O)c1nc(N)nc(C(=O)OC)c1C(=O)c1ccc(OC)cc1`, the growth is 98.5% (inactive) and 58% (inactive) with NCI-H23 lung; 101% (inactive) and 74.8% (inactive) in the assay with NCI-H226 lung; 105% (inactive) and 88.1% (inactive) in the assay with NCI-H322M lung; 115% (inactive) and 62.3% (inactive) in the assay on HOP-62 NSCLC; 121% (inactive) and 55% (inactive) in the assay on NCI-H460 lung; 106% (inactive) and 63.4% (inactive) in the assay with HOP-92 NSCLC. For the same compound, the growth in the assay with NCI-H522 lung is 100% (inactive) and 55.7% (inactive); in the assay with A549/ATCC NSCLC, 102% (inactive) and 53.6% (inactive); in the assay on 786-0 renal, 124% (inactive) and 72.4% (inactive); in the assay with COLO 205 colon it was 109% (inactive) and 75.8% (inactive).
Turning to `Cn1cnc([N+](=O)[O-])c1Sc1ncnc2nc[nH]c12`, the growth with NCI-H23 lung was 72.9% (inactive) and 79.9% (inactive); with NCI-H226 lung, 51.2% (inactive) and 72.4% (inactive); with NCI-H322M lung, 55.1% (inactive) and 47.5% (inactive); with HOP-62 NSCLC, 37.2% (inactive) and 20.8% (inactive); in the assay with NCI-H460 lung, 70.4% (inactive) and 69% (inactive); in the assay on HOP-92 NSCLC, 60.7% (inactive) and 61.4% (inactive). Moreover, the growth was 65.1% (inactive) and 85.9% (inactive) in the assay with NCI-H522 lung; 82% (inactive) and 107% (inactive) in the assay with A549/ATCC NSCLC; 36.2% (inactive) in the assay with 786-0 renal; 94.5% (inactive) and 112% (inactive) in the assay with COLO 205 colon.
